ELG1 genotox – induces genotoxicity in HEK293T cells with luciferase-tagged ELG1; 1.3% of 330,000 active; HEK293T ELG1-luciferase reporter, luminescence, 16 h; Potency, µM (doses to about 46 µM), without a hit: at the highest dose activity change, positive = activation, actives largely listed as activators; note: % of control where 0% means no effect; nearly all actives have a fitted effect of over 60% in size
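Genotoxicity was scored as increased ELG1-luciferase reporter signal, measured by ONE-Glo luminescence (30 min, room temperature). Compound or vehicle exposure of the HEK293T reporter cells lasted 16 hr at 37°C.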
Luc counter – blocks Kinase-Glo luciferase, a counter-screen artifact. Q27757. Kinase-Glo luciferase, ATP luminescence, 8 min. Potency, µM (titrated, usually from 38.3 µM), for inactives: at the highest dose activity change, negative = inhibition, most hits filed as inhibitors. 0.28% of 200,000 active. AID 1379; note: % is set by controls: 0 for no effect and ±100 for the full control effect; nearly all actives have a fitted effect of over 60% in size
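Kinase-Glo luciferase light output from ATP and luciferin was measured with 10 uM ATP, within the enzyme's linear range. Buffer: 50 mM imidazole pH 7.2, 50 mM KCl, 7 mM MgCl2, 0.01% Tween 20, 0.05% BSA; luminescence read after 8 min at ambient temperature.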
SMN2 splice up – enhancers of SMN2 splice variant expression | HEK293 SMN2-luciferase splicing reporter, luminescence, 30-36 h | Potency, µM (titrated, usually from 46.1 µM), inactives show top-dose activity change, positive = activation, actives largely listed as activators | 2.8% of 210,000 active; note: % of control where 0% means no effect; nearly all actives have a fitted effect of over 55% in size
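qHTS luciferase splicing reporter: luminescence rises when SMN2 exon 7 is included in transfected HEK293 cells. Compound exposure lasted 30-36 h at 37C, with 4.5 mM final sodium butyrate as control, followed by a ONE-Glo read.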
FLuc modulator – firefly luciferase modulation, counter-screen for miR-21 project. P08659. purified FLuc, Km substrates, luminescence inhibition. Potency, µM (titrated, usually from 57.5 µM), for inactives: at the highest dose activity change, negative = inhibition, most hits filed as inhibitors. 6.9% of 360,000 active;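 note: plate controls were vehicle for no effect and reference inhibitor for full effect; nearly all actives have a fitted effect of over 55% in size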
Target sequence (P08659 whole entry, looked up): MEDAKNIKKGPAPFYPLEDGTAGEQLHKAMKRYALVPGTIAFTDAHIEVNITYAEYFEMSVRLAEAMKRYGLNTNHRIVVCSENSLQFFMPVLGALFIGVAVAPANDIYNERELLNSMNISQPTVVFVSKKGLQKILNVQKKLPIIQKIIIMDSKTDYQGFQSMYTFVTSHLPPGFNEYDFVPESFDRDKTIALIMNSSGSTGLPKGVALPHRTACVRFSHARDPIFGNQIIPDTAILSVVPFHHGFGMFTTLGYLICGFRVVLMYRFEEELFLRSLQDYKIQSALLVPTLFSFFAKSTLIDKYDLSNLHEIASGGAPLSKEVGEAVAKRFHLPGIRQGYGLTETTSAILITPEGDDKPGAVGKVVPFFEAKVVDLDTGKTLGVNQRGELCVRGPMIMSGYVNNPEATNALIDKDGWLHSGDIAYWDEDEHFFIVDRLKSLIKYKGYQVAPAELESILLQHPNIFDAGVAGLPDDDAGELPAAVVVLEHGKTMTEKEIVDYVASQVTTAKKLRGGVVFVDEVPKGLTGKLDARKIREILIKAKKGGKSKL
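Biochemical qHTS of compounds, final roughly 60 µM downward over six points, against 10 nM purified firefly luciferase using Km concentrations of substrates (10 uM D-luciferin, 10 uM ATP) in Tris acetate pH 7.5 buffer; luminescence output.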
Rab9 prom act – activators of Rab9 promoter | 2.8% of 320,000 active | Potency, µM (titrated, usually from 9.22 µM), for inactives: top-dose activation, negative = inhibition, hits mostly activators | Huh7 Rab9 promoter-luciferase reporter, luminescence, 24 h; note: % of control where 0% means no effect; nearly all actives have a fitted effect of over 60% in size
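Measured in stably transfected Huh7 cells bearing a Rab9 promoter–luciferase construct: 24 h compound treatment at 37 °C, followed by luminescence detection.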
NPC1 prom act – NPC1 promoter activation; Huh7 NPC1 promoter luciferase reporter, 24 h; Potency, µM (highest dose often 9.22 µM), for inactives: at the highest dose activation, usual class: activators; 2.4% of 320,000 active; AID 485313; note: % of control where 0% means no effect; nearly all actives have a fitted effect of over 60% in size
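Luminescence read-out of NPC1 promoter-driven luciferase in stably transfected Huh7 cells; compounds delivered in DMSO and left 24 h at 37C, 5% CO2, qHTS titration format.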
The depositor's hits bear a star; ? = inconclusive; / = no result shown; [ ] = another dose, or the depositor's remark. An excerpt weighted towards active compounds, which were near 7.4% of everything screened. Calls come from the whole dose curve; as a rule, active = well fitted curve in the direction sought with a large enough effect; inconclusive = small, poorly fitted or top-dose-only effect, or another doubt; inactive = no such curve, though single readings can be large; an effect the other way counts as inactive or inconclusive. Potency is the fitted concentration of half-maximal effect.

SMILES	ELG1 genotox	Luc counter	SMN2 splice up	FLuc modulator	Rab9 prom act	NPC1 prom act
CSc1nc2sc3c(c2c(=S)[nH]1)CC(C)(C)OC3	-1.9%	/	/	19µM*	17.3%	2.5%
Oc1[nH]c2ccccc2c1N=Nc1nncc2ccccc12	6.8%	/	/	7.57µM*	3.55µM*	?
COc1ccc(C(=O)[C@]2(C)C=C(c3ccc(OC)cc3)[C@H](C)C2)cc1	/	2.6%	2.2%	/	/	/
O=C(Nc1cc(-c2ccc(F)c(F)c2)no1)c1ccccc1F	/	/	/	-12.4%	/	/
CC(Oc1ccccc1)C(=O)NC1=NCCS1 (stereo unspecified)	?	-6.5%	14.1µM*	15.1µM*	3.16µM*	?
CN(C)c1nc(NCc2ccccc2)nc(N/N=C/c2ccc(Br)cc2)n1	6.8%	-1.1%	2.8%	-0.8%	-15.7%	-2.3%
CCOc1cc(C2Nc3cccc4cccc(c34)N2)ccc1O	-0.9%	-2.8%	1.2%	13.5µM*	18.3%	18.7%
Cc1cc(N/N=C/c2ccccc2Br)nc2ccccc12	12.0%	5.1%	85.6%	12µM*	22.0%	18.0%
CC1(C)CC(=O)C2=C(C1)Nc1ccccc1NC2	-0.4%	4.5%	4.6%	-1.5%	-1.2%	0.2%
N#C/C(=C\c1ccc(OC(=O)c2cccs2)cc1)c1nc2ccccc2[nH]1	?	-20.7%	11.2µM*	?	17.3%	17.6%
Cc1ccc(C(C)C)c(OCC(=O)NCC2(N3CCOCC3)CCCCC2)c1	/	/	/	-12.0%	/	/
COc1cccc2cc(-c3cn4c(n3)sc3cc(F)ccc34)c(=O)oc12	/	/	/	2.39µM*	/	/
Cc1[nH]c2ccc(C(=O)N3CCN(c4ccccc4F)CC3)cc2c1C	/	/	/	-15.3%	/	/
COCCn1c(SCC(=O)N2CCC(C)CC2)nc2ccccc2c1=O	-1.2%	2.8%	-12.0%	0.2%	4.9%	-2.8%
COc1ccc(NC(=O)CCS(=O)(=O)c2ccc3c(c2)n(C)c(=O)c(=O)n3C)cc1Cl	/	/	2.0%	-1.2%	/	/
O=C(COc1ccc(Cl)cc1)N1CCCCCCC1	0.7%	/	/	-16.0%	19.0%	16.9%
NS(=O)(=O)c1ccc(NC(=O)Nc2cccc3ccccc23)cc1	2.9%	-3.5%[7.66 µM]	-6.5%[9.22 µM]	-9.9%	-8.1%	0.5%
CC(C)c1ccc(N=C2N=C(N)c3ccccc32)cc1	?	/	/	0.477µM*	?	-2.7%
CCc1ccc(NC(=O)CSc2nc3ccccc3nc2N2CCCCC2)cc1	19.5%	/	/	?	13.2%	-4.8%
COc1ccc(/C=C/c2nnc(NC(=O)c3ccco3)s2)cc1	6.9%	/	/	2.69µM*	-1.6%	-7.7%
COc1c(OC(C)=O)ccc(/C=C/c2ccc3ccccc3n2)c1[N+](=O)[O-]	?	2.8%	22.4µM*	1.51µM*	?	?
O=C(Nc1cc(Cl)cc(Cl)c1)c1ccc(F)c(S(=O)(=O)NC2CCCCC2)c1	/	/	/	2.0%	/	/
COc1cccc(CNC(=O)c2cc(=O)[nH]c3ccc(S(=O)(=O)N4CCCC4)cc23)c1	/	/	-0.1%	2.1%	/	/
Cc1ccccc1CN1CCc2nc(Nc3ccc4c(c3)OCCO4)ncc2C1	/	/	/	13.5µM*	/	/
COc1ccc2c(c1)cc(C(=O)N/N=C/c1c(O)c(C(=O)O)cc3ccccc13)n2C	1.8%	/	/	2.39µM*	0.1%	-0.4%
SMILES	ELG1 genotox	Luc counter	SMN2 splice up	FLuc modulator	Rab9 prom act	NPC1 prom act
Brc1ccc(C2=Nc3cccc4cccc(c34)N2)o1	2.5%	-4.1%	1.3%	12µM*	20.6%	19.7%
CCc1ccc(NS(=O)(=O)c2c(-c3ccccc3)csc2C(=O)OC)cc1	/	/	/	1.2%	/	/
COc1cc(NC(=O)Cn2c(=O)n(C(C)C)c(=O)c3oc4ccccc4c32)cc(OC)c1	/	/	/	-2.4%	/	/
O=C1OC(C(=O)Nc2ccc(Cl)c(C(F)(F)F)c2)Cc2ccccc21 (stereo unspecified)	/	/	21.8%	-5.7%	/	/
C(=N\c1nc2ccccc2n1Cc1ccccc1)/c1cccs1	-10.9%	-3.1%	-14.1%	13.5µM*	4.3%	1.2%
O=C(OCc1csc(-c2ccccc2)n1)c1ccc(O)cc1	?	-1.8%	20.9%	19µM*	?	16.7%
COC(=O)c1ccccc1NC(=O)c1ccc(-c2cccc(Cl)c2)o1	?	-1.1%	10µM*	3.0%	19.3%	?
CCNC(=O)NC(=O)C(C)OC(=O)C(C)(C)Oc1ccc(Cl)cc1 (stereo unspecified)	-2.3%	-0.1%	-7.9%	1.5%	6.8%	-1.8%
Cc1ccc2cccc(NC(=O)c3ccc(-c4ccc(Cl)cc4Cl)o3)c2n1	/	/	11.4%	-1.7%	/	/
Cc1cc(O)c(C(c2ccc(F)cc2)N2CCCCC2)c(=O)n1Cc1ccco1 (stereo unspecified)	/	/	/	-17.3%	/	/
Cc1cccc(Cc2cnc(NC(=O)C3=NCCN3)s2)c1	-7.5%	-0.7%	18.4%	-0.5%	25.0%	0.5%
COc1cccc(C(=O)N/N=C/c2cn[nH]c2-c2ccc(OC)cc2OC)c1	-1.9%	1.9%	5.3%	15.1µM*	-2.3%	-1.8%
CCCc1ccc(OCc2ccc(C(=O)Nc3ccccc3C(=O)OC)o2)cc1	/	/	?	19µM*	/	/
O=C(Nc1ncc(Cc2cccc([N+](=O)[O-])c2)s1)c1ccco1	17.9%	-0.5%	/	?	?	23.5%
CN(C)c1ccc(C(CNC(=O)c2ccc(C(C)(C)C)cc2)N2CCOCC2)cc1 (stereo unspecified)	/	/	/	4.6%	/	/
COc1ccc(OCc2cc(C(=O)NCCN3CCCc4ccccc43)no2)c(Cl)c1	-20.2%	/	/	23.9µM*	4.5%	23.9%
COC(=O)C1CCCCN1C(=O)c1ccc2oc(Cc3ccccc3)nc2c1 (stereo unspecified)	?	/	/	15.1µM*	?	3.55µM*
CCOC(=O)c1cnc(Nc2nc3ccccc3o2)nc1CN1CCN(C)CC1	?	-3.3%	12.6µM*	-2.3%	2.1%	29.3%
CC(=O)c1ccc(NC(=O)Nc2ccc3c(c2)N(C)C(=O)CS3)cc1	-13.2%	1.0%	-20.3%	23.9µM*	16.2%	-0.5%
COc1ccc(-c2nc3ccccc3o2)cc1NC(=O)COc1ccc(C(C)(C)C)cc1	/	/	5.01µM*	-1.2%	/	/
CC1CCC(NC(=O)C2(C)Cc3ccccc3C(=O)N2Cc2ccccc2Cl)CC1 (stereo unspecified)	/	/	8.9%	4.2%	/	/
COc1ccc(C(=O)N/N=C/c2ccc(OC(=O)c3cccs3)cc2)cc1	9.7%	1.4%	18.8%	-0.3%	-4.1%	4.5%
CC(C)C(=O)N1CCN(c2nc3ccc(Cl)cc3s2)CC1	?	/	/	?	?	2.51µM*
